# Screening results: PubChem BioAssay, several laboratories
# In the library only some 2.2% were active in any assay of this set; here they are far more common.
# APP 5UTR inh: APP translation inhibition; SH-SY5Y APP 5'UTR-luciferase reporter, luminescence; inhibition, % at 2 µM; 0.82% of 190,000 active;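 active = inhibition above a set limit, derived from the sample mean plus 3 SD, cut at about 45% in these data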
# KLF5 inh: inhibitors of KLF5 expression. DLD-1 KLF5 promoter-luciferase reporter, luminescence. inhibition, % at 5 µM. 0.23% of 290,000 active. AID 1700;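 active = inhibition above a per-plate limit of that plate's mean compound inhibition plus 3 SD, cut at about 60% in these data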;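 note: 0% = DMSO wells and 100% = LY294002 at 200 µM; higher means less KLF5 promoter-driven luciferase light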
# aSyn UTR inh: MLPCN primary screen, SNCA 5' untranslated region. alpha-synuclein 5'UTR reporter, inhibitor activity. inhibition, % (tested at 7.5 µM). 0.82% of 300,000 active; in the data active = inhibition above about 60%;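 note: H4 neuroglioblastoma cells stably carrying SNCA 5'UTR luciferase fusion; 0% = DMSO wells and 100% = positive control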
# Ba/F3 V617F tox: loss of viability in JAK2V617F-driven Ba/F3 cells. inhibition, % at 5.6 µM. Ba/F3 EpoR-JAK2V617F viability, ATP luminescence. 1.1% of 220,000 active;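 active = inhibition above the campaign mean plus 3 SD over all tested compounds, cut at about 24% in these data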;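 note: cytokine-independent growth of Ba/F3 cells driven by EpoR plus mutant JAK2; 0% = DMSO-treated cells and 100% = JAK inhibitor I control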
# IEC-6 tox: IEC-6 cytotoxicity, counter-screen for KLF5 inhibitors; luminescence viability; inhibition, % at 5 µM; 0.78% of 290,000 active; AID 1825; in the data active = inhibition above about 22%;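 note: 0% = plate median of test compound wells and 100% = cytotoxic reference compound wells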
# BaF3 tox: parental Ba/F3 viability inhibition as JAK2V617F counter-screen; CellTiter-Glo ATP luminescence; inhibition, % at 5.6 µM; 1.1% of 220,000 active;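 active = inhibition above a per-campaign cutoff, the mean inhibition of all tested compounds plus 3 SD, cut at about 27% in these data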;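 note: 0% = DMSO wells and 100% = JAK Inhibitor I control wells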
# * hit, by the source's call; / = no result shown.
SMILES,APP 5UTR inh,KLF5 inh,aSyn UTR inh,Ba/F3 V617F tox,IEC-6 tox,BaF3 tox
COc1ccccc1Nc1nc(NCC(C)C)nc(N)c1[N+](=O)[O-],/,-21,77*,-3,3,-3
Cc1nn(C)c(C)c1/C=C(/C(=O)C(C)(C)C)n1cncn1,/,-6,89*,-7,-4,-4
CCN(CC)c1ccc(NC(=O)CCN2C(=O)c3ccccc3S2(=O)=O)c(C)c1,/,/,-10,/,/,/
Cc1ccc2nc(SCC(=O)NCc3ccco3)[nH]c2c1,51*,-5,-40,-3,1,0
CCOC(=O)c1[nH]c(C)c(C(=O)NCC2CCCO2)c1C (stereo not given),-12,11,10,-2,2,5
Cc1cc(Nc2cccc(Br)c2)c2ccccc2n1,/,/,4,/,/,/
Cc1ccc(Cn2c(/C=C/c3ccco3)nc3ccccc32)cc1,-37,-17,1,4,-4,13
O=C(c1cccnc1)N1CCN(C/C=C/c2ccccc2)CC1,-9,-18,15,0,3,6
C[n+]1c2n(c3ccccc31)N=C(c1ccc(Cl)cc1)CS2,-4,-2,-29,78*,-1,67*
Cc1nccn1Cc1ccccc1,/,-34,18,/,-1,/
CCOC(=O)C1=C(N)n2c(s/c(=C\c3ccncc3)c2=O)=C(C(=O)OCC)C1c1ccncc1 (stereo not given),7,-1,2,-1,4,10
O=c1c2cccc3c2c(nn1CN1CCOCC1)-c1ccccc1-3,11,-19,19,6,13,28*
COc1nc(-c2ccccc2)cc(-c2ccc3c(c2)OCO3)c1C#N,/,-23,64*,3,5,-1
Cc1cc(O)c(C)c(O)c1/C=N/NC(=O)c1cccnc1,/,22,69*,/,13,/
O=C(O)C1Cc2ccccc2CN1C(=O)c1ccco1 (stereo not given),/,-11,-15,/,-2,/
C=CCn1c(=N)n(CC(=O)c2ccc(Br)s2)c2ccccc21,13,-6,-14,4,10,5
O=C(Nc1ccc([N+](=O)[O-])cc1)c1ccc(Cn2cc([N+](=O)[O-])cn2)cc1,5,43,79*,46*,12,46*
CC(=O)N1CCc2c(sc(NC(=O)c3ccc4c(c3)OCCO4)c2C#N)C1,59*,-21,-56,-2,2,6
CC[n+]1ccc(C)c2cc(P(=O)(c3ccccc3)c3ccccc3)ccc21,9,-44,-9,-2,0,2
O=C(NCc1cccnc1)C(=O)C1C(=O)Nc2ccccc21 (stereo not given),/,13,-22,4,4,-2
NC(=O)c1ccc(NC(=O)CCC(=O)N2CCN(S(=O)(=O)c3ccc(Cl)cc3)CC2)cc1,/,-5,-9,4,-3,-2
O=C(COC(=O)CN1C(=O)c2ccccc2C1=O)Nc1ccc(S(=O)(=O)N2CCCC2)cc1,50*,-19,-11,-2,1,2
O=c1[nH]cnc2c1sc1nc3c(c(-c4ccc(Cl)cc4)c12)CCC3,51*,-18,35,-1,4,2
O=S(=O)(CCN1CCSCC1)c1ccccc1,/,-32,-3,1,5,2
Cc1ccc(/C=N/NC(=O)c2csc3c2CCCC3)cc1,90*,-75,-24,0,1,0
SMILES,APP 5UTR inh,KLF5 inh,aSyn UTR inh,Ba/F3 V617F tox,IEC-6 tox,BaF3 tox
O=C1C=C(N2CCCCC2)c2ccccc2C1=O,/,/,122*,/,/,/
COC(=O)C1CN(C(=O)COc2cc(C)cc(C)c2)c2ccccc2O1 (stereo not given),/,-40,-2,/,-7,/
CN1CCN(C(c2ccc(C(F)(F)F)cc2)c2cc(Cl)c3cccnc3c2O)CC1 (stereo not given),/,47,53,/,11,/
C=C(C)Cn1c(=O)c2c(nc3n2CCCN3Cc2ccccc2)n(C)c1=O,/,-32,5,/,-4,/
CCSc1nnc(-c2ccc(S(=O)(=O)N3CCCC3)cc2)n1C,73*,-6,-36,0,2,1
COc1cc2c(cc1OC)CN(S(=O)(=O)/C=C/c1ccccc1)CC2,/,-66,13,/,-4,/
O=C(CSc1nnc(-c2ccco2)c(-c2ccco2)n1)Nc1ccccc1,50*,-6,19,-3,-14,-1
CC(C)C(=O)NCCCc1ccccc1,1,-4,5,1,4,1
